Assay outcomes: PubChem, National Center for Advancing Translational Sciences (NCATS)
PNC assembly inh: perinucleolar compartment assembly inhibition. PC3M PTB-GFP, PNC prevalence imaging, 16 h; hits give low values. activity change (PNC), negative = inhibition, % at 10 µM. hit rate 3.1% among 140,000;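 active = readout at or below -70, meaning at least 70% loss of cells showing the perinucleolar compartment, a nuclear body marking cancer cells; inconclusive = readout between -30 and a set limit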;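 note: plate controls were DMSO wells for no effect and camptothecin positive control wells for full effect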
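PC3M cells stably expressing PTB-GFP, 750–1000 cells/well, treated 16 h at 37 °C with compound (23 nl of library stock), in duplicate. After paraformaldehyde fixation and Hoechst stain, imaged at 20x; PNC prevalence scored by image analysis.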
CBFb RUNX1 block: blocks binding between human CBF-beta and RUNX1 | Q01196+Q13951 | Potency, µM (highest dose often 59.8 µM), inactives show at the highest dose activity, negative = inhibition, hits mostly inhibitors | AlphaScreen CBFb-His/RUNX1-biotin binding, biochemical | 230,000 tested, under 10 active | AID 1477; note: % of control where 0% means no effect
Target sequence (Q01196 whole entry, looked up): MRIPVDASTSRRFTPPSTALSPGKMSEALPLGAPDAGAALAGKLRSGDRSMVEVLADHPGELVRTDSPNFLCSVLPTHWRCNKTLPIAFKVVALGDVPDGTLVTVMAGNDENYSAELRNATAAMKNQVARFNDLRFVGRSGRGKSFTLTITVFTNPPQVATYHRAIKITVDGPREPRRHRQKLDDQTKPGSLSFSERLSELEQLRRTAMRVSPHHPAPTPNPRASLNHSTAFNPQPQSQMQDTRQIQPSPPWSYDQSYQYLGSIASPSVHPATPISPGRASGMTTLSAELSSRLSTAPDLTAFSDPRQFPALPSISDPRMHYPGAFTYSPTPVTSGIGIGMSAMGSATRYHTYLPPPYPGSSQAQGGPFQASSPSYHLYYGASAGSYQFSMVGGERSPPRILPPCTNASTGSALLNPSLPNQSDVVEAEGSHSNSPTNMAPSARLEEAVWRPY
Target sequence (Q13951 whole entry, looked up): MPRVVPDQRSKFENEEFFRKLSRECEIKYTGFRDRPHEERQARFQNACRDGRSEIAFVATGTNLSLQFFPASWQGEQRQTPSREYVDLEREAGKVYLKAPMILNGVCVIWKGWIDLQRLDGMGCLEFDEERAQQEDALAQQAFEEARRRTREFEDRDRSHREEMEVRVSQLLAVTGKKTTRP
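Interaction loss through any mechanism counts as activity. Pre-formed complex of His-CBF-beta and biotin-RUNX1 (30 nM apiece) is incubated with compound 15 min, then with 50 ng nickel and 50 ng streptavidin beads for 90 min before AlphaScreen detection.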
ALDH1A1 block: ALDH1A1 (human) enzyme inhibition; AID 1030; hit rate 7.3% among 220,000; Potency, µM (doses to about 75.3 µM), inactives show at the highest dose activity, negative = inhibition, actives largely listed as inhibitors; Purified ALDH1A1, NADH fluorescence, propionaldehyde substrate; active = well fitted inhibition curve with a large enough effect, not every such curve was filed as active; inconclusive = small, poorly fitted or top-dose-only effect, or another doubt; inactive = no such curve, though single readings can be large or run the other way;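 note: potency is the fitted concentration of half-maximal effect; plate controls were no enzyme wells and a reference inhibitor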
HPGD inh: inhibitors of human 15-hydroxyprostaglandin dehydrogenase (HPGD); AID 894; P15428; purified HPGD, NADH fluorescence kinetic, PGE2 substrate; hit rate 4.3% among 150,000; Potency, µM, for the others: top-dose activity change, negative = inhibition, actives largely listed as inhibitors; active = well fitted inhibition curve with a large enough effect, not every such curve was filed as active; inconclusive = small, poorly fitted or top-dose-only effect, or another doubt; inactive = no such curve, though single readings can be large or run the other way; note: potency is the fitted concentration of half-maximal effect; % is set by controls: 0 for no effect and ±100 for the full control effect
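NADH formation kinetics: reaction with 30 uM PGE2 and 1 mM NAD+ (final), 20 nM enzyme, Tris-HCl pH 8 with Tween 20, after 15 min compound preincubation at room temperature. Fluorescence change, last versus first of five reads.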
HTT ATP protect: Huntington cell model cytoprotection by ATP luminescence | PC12 HTT-Q103 induced, cytoprotection, ATP luminescence, 40 h | Potency, µM (top dose mostly 56.4 µM), inactives show cytoprotection (ATP increase), most hits filed as activators | hit rate 0.14% among 230,000; note: potency is the fitted concentration of half-maximal effect; % of control where 0% means no effect; nearly all actives have a fitted effect of over 45% in size
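ATP quantification (ATPlite) reports survival of PC12 cells in which tebufenozide, 100 nM final, switches on Htt exon 1 with 103 glutamines linked to GFP; compounds are titrated.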
HTT aggregate: reduces HttQ103-GFP aggregates in PC12 cells | Potency, µM (titrated, usually from 46.1 µM), without a hit: top-dose activity change, negative = inhibition, actives largely listed as inhibitors | hit rate 1.1% among 220,000 | PC12 HttQ103-GFP aggregates, Acumen cytometry, 40 h; note: potency is the fitted concentration of half-maximal effect; % is set by controls: 0 for no effect and ±100 for the full control effect; nearly all actives have a fitted effect of over 60% in size
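PC12/HTTQ103-GFP, ecdysone-inducible; teb 100 nM; cpd qHTS titration; GFP aggregates read on laser cytometer, Ex 488/Em 500-530 nm.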
* hit, by the source's call; [ ] = another dose, or the depositor's remark. Only some compounds are listed: those with a hit (about 11% of all), similar ones and a draw of the others. Unless noted, calls come from the whole dose curve; as a rule, active = well fitted curve in the direction sought with a large enough effect; inconclusive = small, poorly fitted or top-dose-only effect, or another doubt; inactive = no such curve, though single readings can be large; an effect the other way counts as inactive or inconclusive.

For CCC(C)NC(=S)Nc1ccccc1 (stereo not drawn) the results were CBFb RUNX1 block 7%, HTT ATP protect 26%[10 µM] and HTT aggregate 1%[9.22 µM].
`CCN(CC)c1ccc(-c2nn3c(-c4n[nH]c5c4CCC5)nnc3s2)cc1` gave PNC assembly inh -99*, CBFb RUNX1 block -15%, ALDH1A1 block inconclusive, HPGD inh inconclusive, HTT ATP protect -94% and HTT aggregate 13µM*.
Screening c1ccc(CCN(Cc2ccccc2)C2CCN(C3CCCC3)CC2)cc1 returned CBFb RUNX1 block 4%, ALDH1A1 block 40µM*, HTT ATP protect -35% and HTT aggregate 18%.
Screening CNC(=O)[C@H](Cc1c[nH]c2ccccc12)NC(=O)[C@@H](CC(=O)NO)CC(C)C returned CBFb RUNX1 block 9%, ALDH1A1 block 3%, HTT ATP protect 14% and HTT aggregate 15%.
For COc1ccc(OC)c(/C=N/N=C2\SCC(=O)N2Cc2ccco2)c1 the results were PNC assembly inh -4, CBFb RUNX1 block -15%, ALDH1A1 block 5µM*, HPGD inh -15%, HTT ATP protect -8%[10 µM] and HTT aggregate 28%.
`CCN(CCCNC(=O)CCNC(=O)Cn1ccc2ccccc2c1=O)c1ccccc1` gave PNC assembly inh -94*, CBFb RUNX1 block 1%, ALDH1A1 block inconclusive, HPGD inh -26%, HTT ATP protect 2%[10 µM] and HTT aggregate 10%.
`O=C(c1ccco1)N1CCN(c2c([N+](=O)[O-])nn(-c3cccc(Cl)c3)[n+]2[O-])CC1` gave CBFb RUNX1 block -10%, ALDH1A1 block 1%, HTT ATP protect 14% and HTT aggregate -6%.
`Clc1ccc(-c2nnc3n2CCCC3)cc1` gave PNC assembly inh 40, CBFb RUNX1 block 0%, ALDH1A1 block 6%, HPGD inh -29%, HTT ATP protect 7% and HTT aggregate 14%.
Nn1cnnc1N/N=C/c1ccc(Cl)c([N+](=O)[O-])c1 was read as CBFb RUNX1 block -7%, ALDH1A1 block inconclusive and HTT aggregate 6%.
For N#C/C(=C\c1cn(CCOc2ccccc2)c2ccccc12)C(=O)NCc1cccs1 the results were PNC assembly inh inconclusive, CBFb RUNX1 block 19%, ALDH1A1 block inconclusive, HPGD inh -13%, HTT ATP protect -10%[10 µM] and HTT aggregate 0%.
`Cc1cc(NC(=O)C(C)(C)C)no1` gave PNC assembly inh -84*, CBFb RUNX1 block -4%, ALDH1A1 block 11%, HPGD inh -1%, HTT ATP protect -2%[10 µM] and HTT aggregate 2%.
`CCOc1c(OC(C)=O)ccc(/C=C2\N=C(SCC)SC2=O)c1[N+](=O)[O-]` gave PNC assembly inh -10, CBFb RUNX1 block -7%, ALDH1A1 block inconclusive, HPGD inh 10µM*, HTT ATP protect -7% and HTT aggregate 12%.
For CC(=O)c1ccc(NC(=S)Nc2ccc(N3CCOCC3)cc2)cc1 the results were CBFb RUNX1 block -8%, ALDH1A1 block 22µM*, HTT ATP protect -27% and HTT aggregate 8%.
CC(C)CCNC(=O)CSc1nc2ccccc2s1 was read as CBFb RUNX1 block 3%, ALDH1A1 block 18µM*, HTT ATP protect -13% and HTT aggregate -17%.
CCc1ccc(NC(=O)CSC2=C(C#N)C(c3ccco3)C3=C(CCCC3=O)N2)cc1 (stereo not drawn) was read as PNC assembly inh -1, CBFb RUNX1 block -6%, ALDH1A1 block inconclusive, HPGD inh -8%, HTT ATP protect -9% and HTT aggregate -30%.
Screening CN(CC/C=C1/c2ccccc2CSc2ccccc21)CCCO returned PNC assembly inh inconclusive, CBFb RUNX1 block -2%, ALDH1A1 block -4%, HPGD inh 2% and HTT aggregate inconclusive.
Screening CCC(=O)N(CCC(Cc1ccccc1)c1ccco1)Cc1ccco1 (stereo not drawn) returned CBFb RUNX1 block -2%, ALDH1A1 block 14µM*, HTT ATP protect 16%[10 µM] and HTT aggregate 15%[9.22 µM].
Screening COc1ccc(Cl)cc1NC(=S)N1CCN(c2ccccn2)CC1 returned PNC assembly inh -6, CBFb RUNX1 block -4%, ALDH1A1 block 3%, HTT ATP protect -16% and HTT aggregate 8%.
For CC(=O)Nc1ccc(S(=O)(=O)Oc2ccc(C=O)cc2)cc1 the results were PNC assembly inh 45, CBFb RUNX1 block -2%, ALDH1A1 block 28µM*, HPGD inh -13% and HTT aggregate 32%.
For Cc1ccc(N2C(=O)c3sc4nnc(C)c(=O)n4c3C2=O)cc1 the results were PNC assembly inh 15, CBFb RUNX1 block -5%, ALDH1A1 block 18µM*, HPGD inh -18%, HTT ATP protect -9% and HTT aggregate -1%.
For COc1ccc(-c2nc3c(c4c2C[C@H](c2ccccc2)OC4)CN(S(=O)(=O)c2ccc(NC(C)=O)cc2)CC3)c(C)c1 the results were CBFb RUNX1 block -5%[13.1 µM], ALDH1A1 block 0.45µM*, HPGD inh 0% and HTT ATP protect -10%[10 µM].
CCOC(=O)C1=NN(C(=O)c2ccco2)C2(CC2)C1 was read as PNC assembly inh inconclusive, CBFb RUNX1 block 5%, ALDH1A1 block 6%, HPGD inh -3%, HTT ATP protect 10%[10 µM] and HTT aggregate 14%.
For CN(CCOc1ccccc1)CC(=O)Nc1ccc(S(=O)(=O)N2CCCC2)cc1 the results were CBFb RUNX1 block 13%, ALDH1A1 block 13µM*, HTT ATP protect 1%[10 µM] and HTT aggregate -4%[9.22 µM].
CN(C)/C=C(\C#N)C(=O)N/N=C/c1ccccc1 was read as CBFb RUNX1 block -12%, ALDH1A1 block inconclusive, HTT ATP protect -27% and HTT aggregate 13%.
COc1ccc2c(C)cc(SCc3c(C)noc3C)nc2c1 was read as PNC assembly inh -111*, CBFb RUNX1 block inconclusive, ALDH1A1 block inconclusive, HPGD inh inconclusive, HTT ATP protect -17% and HTT aggregate -17%.
Screening CCOC(=O)Cn1c(=O)n(Cc2ccco2)c(=O)c2ccc(C(=O)NC3CCCC3)cc21 returned PNC assembly inh -15, CBFb RUNX1 block 1%, ALDH1A1 block 7.9µM*, HPGD inh -4%, HTT ATP protect -18% and HTT aggregate -6%.
For COc1cc(S(=O)(=O)Nc2ccc3cn[nH]c3c2)ccc1Cl the results were CBFb RUNX1 block -1%, ALDH1A1 block -15%, HTT ATP protect -26% and HTT aggregate -11%.
For CC(C)c1csc(CN2CCC(N3CCC(C(=O)N4CCOCC4)CC3)CC2)n1 the results were CBFb RUNX1 block 7%, ALDH1A1 block 3%, HTT ATP protect -9%[10 µM] and HTT aggregate -13%[9.22 µM].
